Glioma ERSR ind – ER stress response induction in glioma; U87-MG GRP78 promoter luciferase reporter, 16 h; hit rate 0.02% among 420,000; Potency, µM, actives largely listed as activators; note: series mostly up to about 76 µM; nearly all actives have a fitted effect of over 35% in size
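Stably transfected U87-MG human glioma cells carrying a GRP78-based luminescent sensor were seeded at 1000 cells/well, pin-dosed with compounds and incubated 16 h. Luciferase reagent was then added, and end-point luminescence was read after 10 min at room temperature.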
Eya2 phos inh – blocks the phosphatase activity of human Eya2. Potency, µM (highest dose often 76.9 µM), usual class: inhibitors. AID 488837. recombinant Eya2, OMFP fluorescence dephosphorylation (OMFP is methylfluorescein phosphate). hit rate 0.006% among 330,000
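Eya2 protein (added as 0.2 uM solution) was preincubated with compound for 10 min at ambient temperature in 50 mM HEPES pH 7.5, 50 mM NaCl, 5 uM MgCl2, 0.05% BSA, 1 mM DTT. OMFP (added at 50 uM) then reacted 10 min; fluorescence read at 485/525 nm.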
Six1-Eya2 inh – inhibitors of human Six1/Eya2 interaction; activity change, % (no concentration beside the values); Q15475+O00167; hit rate 0.56% among 360,000; AlphaScreen GST-Six1/His-Eya2 binding, biochemical; active compounds read low; AID 651725; in the data active = activity change below about -65%; inconclusive = mostly about -30% to -63%
Target sequence (O00167 whole entry, looked up): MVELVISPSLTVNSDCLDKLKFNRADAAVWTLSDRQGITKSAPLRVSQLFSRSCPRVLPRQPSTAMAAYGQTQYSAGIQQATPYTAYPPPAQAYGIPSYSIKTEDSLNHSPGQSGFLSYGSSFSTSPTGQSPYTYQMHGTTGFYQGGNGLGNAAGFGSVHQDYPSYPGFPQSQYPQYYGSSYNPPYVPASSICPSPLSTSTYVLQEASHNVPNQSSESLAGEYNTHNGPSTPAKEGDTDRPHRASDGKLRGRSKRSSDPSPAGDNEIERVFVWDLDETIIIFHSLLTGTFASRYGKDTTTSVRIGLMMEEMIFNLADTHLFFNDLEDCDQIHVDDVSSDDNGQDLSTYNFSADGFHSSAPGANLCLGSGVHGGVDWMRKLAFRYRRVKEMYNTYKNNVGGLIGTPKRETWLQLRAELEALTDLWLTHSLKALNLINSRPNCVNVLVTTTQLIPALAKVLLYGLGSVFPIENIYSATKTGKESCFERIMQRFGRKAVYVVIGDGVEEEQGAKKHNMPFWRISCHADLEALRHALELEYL
Target sequence (Q15475 whole entry, looked up): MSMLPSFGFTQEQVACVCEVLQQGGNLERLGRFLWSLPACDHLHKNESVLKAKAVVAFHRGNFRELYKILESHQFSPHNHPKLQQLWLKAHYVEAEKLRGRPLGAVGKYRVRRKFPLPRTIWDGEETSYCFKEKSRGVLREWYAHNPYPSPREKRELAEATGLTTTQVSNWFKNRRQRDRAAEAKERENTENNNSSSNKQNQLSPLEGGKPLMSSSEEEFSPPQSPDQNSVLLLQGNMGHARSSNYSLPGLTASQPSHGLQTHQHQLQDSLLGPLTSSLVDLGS
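Compounds are tested against tagged Six1 and Eya2 proteins bridged by glutathione donor and nickel acceptor beads; after a one-hour incubation at 37 °C without light, AlphaScreen emission is recorded.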
CtBP-E1A blk – inhibitors of CtBP/E1A interaction | AID 651724 | hit rate 0.49% among 340,000 | AlphaScreen GST-E1A/His-CtBP binding, 1536-well; active compounds read low | activity change, % (concentration not given with the values); in the data active = activity change below about -65%; inconclusive = mostly about -30% to -63%
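Protein mix (5X: 125 nM each GST-E1A, His-CtBP) was incubated with pinned compound 2 h at 37 deg C in dark, in 50 mM Tris pH 8.0 buffer with 300 mM NaCl. Glutathione donor and nickel acceptor beads followed; AlphaScreen signal read after 1 h.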
Hits are given with their value. This is a sample that favours compounds with a hit; in the whole collection about 0.58% have one here. Unless noted, calls come from the whole dose curve; as a rule, active = well fitted curve in the direction sought with a large enough effect; inconclusive = small, poorly fitted or top-dose-only effect, or another doubt; inactive = no such curve, though single readings can be large; an effect the other way counts as inactive or inconclusive.

`Cc1ncc(CO)c(/C=N/NC(=O)c2ccoc2C)c1O` gave Glioma ERSR ind inactive, Eya2 phos inh inactive, Six1-Eya2 inh -82 and CtBP-E1A blk -87.
For CCN(C(=O)COC(=O)/C=C/c1cnc2ccccc2n1)c1ccccc1 the results were Glioma ERSR ind inactive, Eya2 phos inh inactive, Six1-Eya2 inh inactive and CtBP-E1A blk inactive.
For O=C(Nc1ccc(Cl)cc1Cl)[C@@H]1CC=C[C@@H]2CCN(Cc3ccccc3)C(=O)[C@@H]21 the results were Glioma ERSR ind inactive.
O=C(CC(NCc1ccccn1)C(=O)O)Nc1ccccc1Cl (centres undefined) was read as Glioma ERSR ind inactive, Eya2 phos inh inactive, Six1-Eya2 inh -91 and CtBP-E1A blk -89.
For Cc1nc(N/N=C/c2ccc(O)cc2O)cc(N2CCOCC2)n1 the results were Glioma ERSR ind inactive, Eya2 phos inh inactive, Six1-Eya2 inh -79 and CtBP-E1A blk -93.
For CC(C)c1c(C(=O)NCc2ccncc2)cnn1-c1nccc(-c2cccs2)n1 the results were Glioma ERSR ind inactive.
`COc1cc(=O)n2c(c1C(=O)NC(C)c1ccco1)CCN(C(=O)c1cccc(C)c1C)CC2` (centres undefined) gave Glioma ERSR ind inactive.
`CC(Cc1ccccc1)=NNc1ccc([N+](=O)[O-])cc1[N+](=O)[O-]` gave Glioma ERSR ind inactive, Six1-Eya2 inh -65 and CtBP-E1A blk inconclusive.
CCc1ccc(O)c(N=Cc2ccccc2O)c1 was read as Glioma ERSR ind inactive, Eya2 phos inh inactive, Six1-Eya2 inh inactive and CtBP-E1A blk inactive.
`CN(C)c1ccc(N=Nc2ccccc2C(=O)OCC(=O)N(C)C2CCCCC2)cc1` gave Glioma ERSR ind inactive, Eya2 phos inh inactive, Six1-Eya2 inh inactive and CtBP-E1A blk inactive.
`O=C(O)c1cc(N2C(=O)C=CC2=O)cc(N2C(=O)C=CC2=O)c1` gave Glioma ERSR ind inactive, Six1-Eya2 inh -74 and CtBP-E1A blk inactive.
`CCOc1cc(/C=N/Nc2nc(C)cc(=O)[nH]2)ccc1O` gave Glioma ERSR ind inactive, Eya2 phos inh inactive, Six1-Eya2 inh inconclusive and CtBP-E1A blk inconclusive.
Screening CCOc1ccccc1CN1CCCC(c2nc(C)ncc2-c2ccc(F)cc2)C1 (centres undefined) returned Glioma ERSR ind inactive.
For O=C(Oc1ccc2c(c1)OCC2=O)c1ccc(Cl)cc1 the results were Glioma ERSR ind inactive, Eya2 phos inh inactive, Six1-Eya2 inh -66 and CtBP-E1A blk inactive.
`COC(=O)C1CCN(Cc2ccc3c(c2)CN(C(=O)c2cc4ccccc4n2C)CCO3)CC1` gave Glioma ERSR ind inactive.
`COc1ccc(NC(=S)NNC(=O)c2nnn(-c3ccccc3)c2C)cc1` gave Glioma ERSR ind inactive, Eya2 phos inh inactive, Six1-Eya2 inh -78 and CtBP-E1A blk inactive.
CCOc1ccc(N(CC(=O)Nc2ccc(OC)cc2OC)S(=O)(=O)c2c(C)[nH]c(=O)[nH]c2=O)cc1 was read as Glioma ERSR ind inactive, Eya2 phos inh inactive, Six1-Eya2 inh -85 and CtBP-E1A blk -92.
`NC(=O)c1ccc2c(=O)n3c(-c4cc(Cl)c(N)c(Cl)c4)csc3nc2c1` gave Glioma ERSR ind inactive, Eya2 phos inh inactive, Six1-Eya2 inh -75 and CtBP-E1A blk -76.
`COc1cccc(-c2coc3c(C)c4oc(=O)c(CCC(=O)O)c(C)c4cc23)c1` gave Glioma ERSR ind inconclusive, Eya2 phos inh inactive, Six1-Eya2 inh inconclusive and CtBP-E1A blk -88.
`C/C(=N\NC(=O)C1CCCN(S(=O)(=O)c2ccccc2)C1)c1ccncc1` (centres undefined) gave Glioma ERSR ind inactive, Eya2 phos inh inactive, Six1-Eya2 inh inactive and CtBP-E1A blk inactive.
`COc1cccc(C(=O)NC(=S)Nc2ccc(N3CCCC3)cc2)c1` gave Glioma ERSR ind inactive, Eya2 phos inh inactive, Six1-Eya2 inh -68 and CtBP-E1A blk inconclusive.
Screening COc1ccc(/C=N/N(CCC(=O)NC(C)(C)C)C2=NS(=O)(=O)c3ccccc32)cc1 returned Glioma ERSR ind inactive, Eya2 phos inh inactive, Six1-Eya2 inh inactive and CtBP-E1A blk inactive.
`CC(=NNC(=S)N1CCCCCC1)c1cccc2cccnc12` gave Glioma ERSR ind inactive, Six1-Eya2 inh inconclusive and CtBP-E1A blk -90.
`CCOc1ccccc1NC(=O)CN(c1ccc(OC)cc1)S(=O)(=O)c1c(C)[nH]c(=O)[nH]c1=O` gave Glioma ERSR ind inactive, Eya2 phos inh inactive, Six1-Eya2 inh -84 and CtBP-E1A blk -84.
Cc1c2cc(O)c(=O)cc-2oc2cc(O)c(O)cc12 was read as Glioma ERSR ind inactive, Eya2 phos inh inconclusive, Six1-Eya2 inh -89 and CtBP-E1A blk -94.
`CCOC(=O)c1cc2c(=Cc3ccc(N(C)C)cc3)c3ccccc3n2[n+]1C` gave Glioma ERSR ind inactive, Six1-Eya2 inh -69 and CtBP-E1A blk inactive.
`O=C(NCC1Cc2cc(-c3cnc4ccccc4c3)cc(F)c2O1)c1cnsn1` (centres undefined) gave Glioma ERSR ind inactive.
`CN(C=[N+](C)C)c1cccc2c1C(=O)c1ccccc1C2=O` gave Glioma ERSR ind inactive, Eya2 phos inh inactive, Six1-Eya2 inh -66 and CtBP-E1A blk -68.
For O=C(NCCN1Cc2ccccc2OC(c2ccccc2F)C1)c1ccco1 (centres undefined) the results were Glioma ERSR ind inactive.
Screening O=C(O)COc1ccc(C=C2SC(=S)N(c3ccccc3)C2=O)cc1 returned Glioma ERSR ind inactive, Six1-Eya2 inh inactive and CtBP-E1A blk -92.
For COC(=O)C1CCN(Cc2ccc3c(c2)CN(C(=O)C2Cc4ccccc4O2)CCO3)CC1 (centres undefined) the results were Glioma ERSR ind inactive.
Screening COc1ccc(Cl)cc1NC(=O)CN(C)C(=O)CCC(=O)c1cc(C)sc1C returned Glioma ERSR ind inactive, Eya2 phos inh inactive, Six1-Eya2 inh inactive and CtBP-E1A blk inactive.
Cc1cc2c(c(-c3ccc(Cl)cc3)c1)OC(CNC(=O)CCC(=O)N(C)C)C2 (centres undefined) was read as Glioma ERSR ind inactive.
Cc1nn(-c2ccccc2)c(C)c1/C=C/C(=O)OCC(=O)Nc1ccc(S(N)(=O)=O)cc1 was read as Glioma ERSR ind inactive, Eya2 phos inh inactive, Six1-Eya2 inh inactive and CtBP-E1A blk -88.
Screening COc1ccc(/C=N/Nc2nccnc2Cl)c(OC)c1 returned Glioma ERSR ind inactive, Eya2 phos inh inactive and Six1-Eya2 inh inactive.
Screening CC(=NNC(=S)N1CCN(c2ccccn2)CC1)c1nccs1 returned Glioma ERSR ind inactive, Six1-Eya2 inh -91 and CtBP-E1A blk -94.
Screening COc1ccc(-c2cc(=O)n(-c3nc4ccccc4[nH]3)[nH]2)cc1 returned Glioma ERSR ind inactive, Eya2 phos inh inactive, Six1-Eya2 inh inconclusive and CtBP-E1A blk -65.
`CCN1CCCC1CNC(=O)c1cnn(-c2nccc(-c3cccs3)n2)c1C(C)C` (centres undefined) gave Glioma ERSR ind inactive.
O=S1(=O)N=C(N(CCO)/N=C/c2ccncc2)c2ccccc21 was read as Glioma ERSR ind inactive, Eya2 phos inh inactive, Six1-Eya2 inh -80 and CtBP-E1A blk -78.

Bioassay records as filed in PubChem BioAssay.
